# The list is not random: actives were taken first. Their share in the collection is about 19%.
# HepG2 tox: counter-screen for TGF-b inhibitors: cytotoxicity in HepG2 cells; HepG2 CAGA-GFP viability, ATP luminescence, 18 h; Potency, µM (doses to about 46.1 µM), for the others: at the top dose activity change, negative = cytotoxicity, actives largely listed as cytotoxic; 0.76% of 410,000 active; also: potency is read from the fitted curve at half-maximal effect
#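 CellTiter-Glo luminescence gave cytotoxicity after 18 hours at 37 degrees C. The cells were HepG2 CAGA-GFP in 1% FBS DMEM, stimulated with 500 pg/mL TGF-beta after compound addition. %Activity was normalised to no-cell wells (complete cell-killing) and DMSO (no toxicity), and curves were fitted and classified.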
# TGFb inhibitor: TGF-b pathway inhibition | HepG2 CAGA-GFP TGF-b/SMAD3 reporter, GFP fluorescence, 18 h; TGF-beta stimulated, 500 pg/mL final | Potency, µM (doses to about 46.1 µM), without a hit: at the highest dose activity, negative = inhibition, usual class: inhibitors | 1.2% of 410,000 active; also: potency is read from the fitted curve at half-maximal effect; % is scaled to controls: 0 for no effect and ±100 for the full control effect; nearly all actives have a fitted effect of over 65% in size
#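 Smad-responsive CAGA-GFP expression was quantified in HEPG2 cells exposed to compounds and 500 pg/mL final TGF-beta for 18 h at 37 degrees C; unstimulated wells defined full inhibition.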
# IL-1B inflam inh: inflammasome signaling inhibition, IL-1 beta readout. THP-1 LPS/ATP IL-1B secretion, AlphaLISA, 16 h; active compounds read low. activity change, % at 57.5 µM. 4.7% of 360,000 active. AID 743279; in the data active = activity change below about -50%; inconclusive = mostly about -30% to -49%; also: % is scaled to controls: 0 for no effect and ±100 for the full control effect
#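 Secreted IL-1B measured by AlphaLISA bead assay after 16 h compound exposure of THP-1 cells; compounds (final up to 57.5 uM) added 1 h before LPS (250 ng/mL) and ATP (1.25 mM) stimulation; lower signal means less secretion.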
# TDP1 block: blocks human tyrosyl-DNA phosphodiesterase 1. AID 485290. 0.28% of 350,000 active. Potency, µM (top dose mostly 130 µM), for inactives: at the highest dose activity change, negative = inhibition, usual class: inhibitors. recombinant TDP1, AlphaScreen DNA substrate cleavage. Q9NUW8; also: potency is read from the fitted curve at half-maximal effect; % is scaled to controls: 0 for no effect and ±100 for the full control effect; nearly all actives have a fitted effect of over 40% in size
# Target sequence (Q9NUW8 whole entry, looked up): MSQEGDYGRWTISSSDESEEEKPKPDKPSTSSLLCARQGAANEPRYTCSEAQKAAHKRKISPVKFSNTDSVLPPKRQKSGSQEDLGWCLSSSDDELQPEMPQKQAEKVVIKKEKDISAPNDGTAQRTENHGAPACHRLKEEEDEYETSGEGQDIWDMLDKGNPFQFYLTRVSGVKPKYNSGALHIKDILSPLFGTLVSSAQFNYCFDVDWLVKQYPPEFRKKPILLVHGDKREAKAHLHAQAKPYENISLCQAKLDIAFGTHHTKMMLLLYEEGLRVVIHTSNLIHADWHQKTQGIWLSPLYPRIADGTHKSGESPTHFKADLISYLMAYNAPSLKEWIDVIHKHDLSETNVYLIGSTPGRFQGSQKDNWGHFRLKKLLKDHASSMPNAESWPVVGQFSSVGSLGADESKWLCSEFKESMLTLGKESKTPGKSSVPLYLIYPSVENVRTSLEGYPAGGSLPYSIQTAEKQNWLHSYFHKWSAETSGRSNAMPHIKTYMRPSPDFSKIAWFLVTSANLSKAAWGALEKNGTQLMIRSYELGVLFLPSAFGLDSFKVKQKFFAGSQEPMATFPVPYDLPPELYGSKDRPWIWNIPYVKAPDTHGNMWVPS
#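 AlphaScreen read-out: signal falls as enzyme removes the 3' tyrosine-FITC from a 5'-biotinylated DNA oligo (15 nM, 5 min, RT). Enzyme was E. coli-made recombinant Tdp1 at 1 nM, exposed to compound for 15 min beforehand; beads 10 ug/ml, 10 min.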
# DT40 TDP1 CPT: growth inhibition of DT40 Tdp1-/-;hTDP1 cells with camptothecin (screen for TDP1 inhibitors); chicken DT40 Tdp1-/-;hTDP1 cells + 20 nM CPT, ATP luminescence, 48 h; Potency, µM (top dose mostly 46.2 µM), for inactives: at the highest dose activity change, negative = growth inhibition, hits mostly inhibitors; 12% of 420,000 active; also: potency is read from the fitted curve at half-maximal effect; % is scaled to controls: 0 for no effect and ±100 for the full control effect; nearly all actives have a fitted effect of over 55% in size
#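 Chicken DT40 Tdp1-/- cells stably complemented with human TDP1 were seeded at 400 cells/well in medium containing 20 nM camptothecin, exposed to pin-transferred compounds, and grown at 37 °C for at least 48 hr. Viability was read as ATP luminescence.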
# DT40 TDP1 no CPT: qHTS for Inhibitors of human tyrosyl-DNA phosphodiesterase 1 (TDP1): qHTS in cells in absence of CPT | AID 686978, 2013 | Potency, µM (doses to about 46.2 µM), without a hit: at the top dose activity change, negative = growth inhibition, hits mostly inhibitors | DT40 Tdp1-/- hTDP1 cells, no CPT, ATP luminescence, 48 h | 15% of 420,000 active; also: potency is read from the fitted curve at half-maximal effect; % is scaled to controls: 0 for no effect and ±100 for the full control effect; nearly all actives have a fitted effect of over 55% in size
#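 Stably hTDP1-transfected Tdp1-null chicken DT40 cells were treated with library compounds minus camptothecin and grown for at least 48 hr at 37 °C, after which cellular ATP was quantified by luminescence.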
# Numbers without * were called inactive; ? = inconclusive; nt = no result given; [ ] = remark or other dose. Unless noted, calls follow the shape of the dose curve; as a rule, active = well fitted curve in the direction sought with a large enough effect; inconclusive = small, poorly fitted or top-dose-only effect, or another doubt; inactive = no such curve, though single readings can be large; an effect the other way counts as inactive or inconclusive.
SMILES,HepG2 tox,TGFb inhibitor,IL-1B inflam inh,TDP1 block,DT40 TDP1 CPT,DT40 TDP1 no CPT
NC(Cc1ccc(F)cc1)c1csc(Nc2ccc(C(=O)NCCCO)cn2)n1 (centres undefined),-3%,27%,-4,nt,?,?
O=C(CSc1nc(-c2ccc(F)cc2)nc2c1Cc1ccccc1O2)Nc1ccc(C(=O)O)cc1,-12%,0%,17,5µM*,-12%,-3%
Cc1nn(-c2ccccc2)c2nc(-c3ccncc3)cc(C(=O)NCc3ccco3)c12,-35%,?,-2,0%,?,18µM*
COc1ccc(CC(=O)OCC(=O)Nc2ncc(Cl)c(C)c2Cl)cc1,-7%,-25%,3,-11%,-7%,-1%
NC(=O)c1nsc(C(=O)N(Cc2cccnc2)C(C(=O)NCc2ccc(F)cc2)c2ccc(F)cc2)c1N (centres undefined),-15%,-1%,-55*,12%,-28%,-25%
N/C(=N\OC(=O)c1ccc(Cl)c([N+](=O)[O-])c1)c1ccccn1,-8%,6%,-107*,-3%,-5%,-20%
CCOC(=O)c1ccc(NC(=S)NCC(O)c2ccccc2)cc1 (centres undefined),2%,-5%,8,5%,?,18µM*
Cc1ccc(NC(=O)c2c(C)oc3ccc(O)c(CN4CCCC4)c23)c(C)c1,0%,10%,nt,-10%,?,?
Cc1ccc(O)c(C(=O)c2cnn(-c3ccccc3)c2)c1,-4%,-26%,7,1%,7.3µM*,12µM*
CCCCc1nc2c(c3c1C[C@H](C)OC3)CN(S(=O)(=O)c1ccc(NC(C)=O)cc1)CC2,nt,nt,nt,6%[12.3 µM],nt,nt
Cc1nc2c(c(C)nn2C(C)(C)C)c(C)c1CCC(=O)Nc1ccc(Br)cc1Br,2%,?,nt,2%,?,26µM*
CCNc1ncc2nc(-c3ccc(F)cc3)c(=O)n(CCOC)c2n1,nt,nt,nt,nt,-22%,-3%
COc1ccc(-c2noc(CCCC(=O)NC3CCCC3)n2)cc1,-4%,-6%,-13,nt,16µM*,16µM*
CCOc1ccc(/C=N/OCC(=O)NC(c2ccccc2)c2ccccc2)cc1,-24%,22µM*,32,0%,-74%,?
O=C(CCC(=O)Nc1cccc(Cl)c1)N/N=C/c1cc([N+](=O)[O-])ccc1O,-25%,-36%,154,10%,?,?
CCN(CC)CCNC(=O)Cc1nn(CC)c(=O)c2ccccc12,0%,-3%,19,0%,1%,3%
Cn1nc(-c2ccc(Cl)cc2)c2cc(C(=O)NCCN3CCOCC3)sc21,1%,4%,-18,9%,-22%,?
CS(=O)(=O)N1CCN(c2ccc(NC(=S)NC(=O)c3cccs3)cc2)CC1,-4%,3%,-6,2%,-9%,14%
Cc1ccc2c(c1)C(=O)C(=O)N2Cc1ccc(C(F)(F)F)cc1,18µM*,16µM*,63,3%,0.92µM*,1µM*
CCOc1ccccc1NC(=O)C(=O)CC(=O)c1cccc(OC)c1,16%,16%,18,nt,?,?
COc1cc(F)ccc1-c1csc(C(C)(NC(C)=O)c2ccccc2)n1 (centres undefined),-20%,-2%,-6,nt,12µM*,5.2µM*
Cc1nc(Nc2ccccc2Cl)sc1C(=O)Nc1ccccc1,-30%,0%,?,11%,18µM*,21µM*
Cc1ccc(-n2nc(CC#N)c(C#N)c2N)cc1Cl,0%,-31%,21,8%,2%,-11%
O=C(Nc1cc(Sc2nc3ccccc3s2)cc([N+](=O)[O-])c1)c1ccccc1F,-2%,0%,33,4%,21µM*,?

# From PubChem
